In ChEMBL document CHEMBL3433997, “St. Jude Leishmania screening dataset” (2016):

Key:
Assay type in all cases: functional
[1] = molecular target: Solute carrier family 2, facilitated glucose transporter member 1 (Homo sapiens) (UniProt P11166); test: ST_JUDE_LEISH: Cytotoxicity at 2uM final concentration against transgenic Leishmania Mexicana promastigotes LmGLUT1 that are glucose transport deficient and complemented with the human glucose transporter GLUT1. Activity is measured by DNA content using SYBR green in vitro
[2] = molecular target: Hexose transporter 1 (Plasmodium falciparum) (UniProt O97467); test: ST_JUDE_LEISH: Cytotoxicity at 2uM final concentration against transgenic Leishmania Mexicana promastigotes LmPfHT that are glucose transport deficient and complemented with the Plasmodium falciparum hexose transporter. Activity is measured by DNA content using SYBR green in vitro
[3] = molecular target: Glucose transporter (Leishmania mexicana) (UniProt O61059); test: ST_JUDE_LEISH: Cytotoxicity at 2uM final concentration against transgenic Leishmania Mexicana promastigotes LmGT2 that are glucose transport deficient and complemented with the L. Mexicana glucose transporter 2. Activity is measured by DNA content using SYBR green in vitro

Sequence of Solute carrier family 2, facilitated glucose transporter member 1 (Homo sapiens) (P11166 whole entry): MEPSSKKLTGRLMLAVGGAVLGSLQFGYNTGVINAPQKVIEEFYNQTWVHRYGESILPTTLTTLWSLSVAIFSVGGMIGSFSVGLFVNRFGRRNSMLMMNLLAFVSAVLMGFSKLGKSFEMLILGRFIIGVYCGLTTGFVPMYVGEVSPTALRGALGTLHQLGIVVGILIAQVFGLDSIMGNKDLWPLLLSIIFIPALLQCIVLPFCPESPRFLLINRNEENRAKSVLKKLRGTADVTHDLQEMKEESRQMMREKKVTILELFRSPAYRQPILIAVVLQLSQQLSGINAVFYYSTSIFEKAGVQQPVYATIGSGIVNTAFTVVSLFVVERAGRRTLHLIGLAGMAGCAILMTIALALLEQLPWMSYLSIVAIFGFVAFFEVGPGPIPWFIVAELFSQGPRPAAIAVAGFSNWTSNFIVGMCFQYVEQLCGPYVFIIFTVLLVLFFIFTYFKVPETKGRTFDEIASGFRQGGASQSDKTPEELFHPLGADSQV

Compound | inhibition [1] [%] | inhibition [2] [%] | inhibition [3] [%]
Cc1cc(NC(=O)Nc2ccc(I)c(OCCN(C)C)c2)ccc1Br | 10.5 | 7.25 | 6.57
CCCCCN1CCC(CNS(=O)(=O)c2ccc(C(=O)Nc3cccc(C(F)(F)F)c3)cc2)CC1 | 0.47 | 0.02 | -0.33
O=C(NCc1ccc(F)cc1)c1cc(Br)cc(N2CCN(c3ccncc3)CC2)c1 | 7.75 | 6.55 | 4.17
N=C(N)NCCCC(=O)NCC(N)=O | 5.44 | 8.67 | 2.28
O=c1cc(N2CCCNCC2)c(Cl)nn1Cc1ccc(NS(=O)(=O)c2ccc(Oc3ccccc3)cc2)cc1 | 10.6 | 8 | 8.55
